JMJD2E inh: qHTS Assay for Inhibitors of Human Jumonji Domain Containing 2E (JMJD2E) | JMJD2E catalytic domain, FDH-coupled NADH fluorescence (FDH is formaldehyde dehydrogenase) | Lysine-specific demethylase 4E (Homo sapiens), B2RXH2 | Potency, µM (top dose mostly 57.1 µM), for inactives: at the top dose activity change, negative = inhibition, actives largely listed as inhibitors | AID 2147, 2009 | 1.6% of 230,000 active; active means well fitted inhibition curve with a large enough effect, not every such curve was filed as active; inconclusive means small, poorly fitted or top-dose-only effect, or another doubt; inactive means no such curve, though single readings can be large or run the other way;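 further: potency means the concentration at half of the fitted maximal effect; 0% = wells with enzyme and -100% = buffer wells without enzyme; nearly all actives have a fitted effect of over 50% in size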
miR-21 act: qHTS Assay for Modulators of miRNAs and/orActivators of miR-21; HeLa miR-21 FLuc reporter, luciferase, 48 h; Potency, µM (highest dose often 38.3 µM), inactives show top-dose activity change, positive = activation, actives largely listed as activators; 340,000 tested, under 10 active;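 further: % of control where 0% means no effect; miR-21 action dims this reporter so a rising signal means less miR-21 action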
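HeLa cells stably expressing CMV-driven firefly luciferase with a downstream miR-21 binding sequence, endogenously expressing miR-21, were treated with titrations (up to about 40uM final) for 48 hours at 37 degree Celsius. Luciferase luminescence was read after lysis.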
ALDH1A1 block: qHTS Assay for Inhibitors of Aldehyde Dehydrogenase 1 (ALDH1A1). Aldehyde dehydrogenase 1A1 (Homo sapiens), P00352. Purified ALDH1A1, NADH fluorescence, propionaldehyde substrate. Potency, µM (titrated, usually from 75.3 µM), for inactives: at the highest dose activity, negative = inhibition, hits mostly inhibitors. 7.3% of 220,000 active. AID 1030, 2008; active means well fitted inhibition curve with a large enough effect, not every such curve was filed as active; inconclusive means small, poorly fitted or top-dose-only effect, or another doubt; inactive means no such curve, though single readings can be large or run the other way;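 further: potency means the concentration at half of the fitted maximal effect; plate controls were no enzyme wells and a reference inhibitor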
Target sequence (P00352 whole entry, looked up): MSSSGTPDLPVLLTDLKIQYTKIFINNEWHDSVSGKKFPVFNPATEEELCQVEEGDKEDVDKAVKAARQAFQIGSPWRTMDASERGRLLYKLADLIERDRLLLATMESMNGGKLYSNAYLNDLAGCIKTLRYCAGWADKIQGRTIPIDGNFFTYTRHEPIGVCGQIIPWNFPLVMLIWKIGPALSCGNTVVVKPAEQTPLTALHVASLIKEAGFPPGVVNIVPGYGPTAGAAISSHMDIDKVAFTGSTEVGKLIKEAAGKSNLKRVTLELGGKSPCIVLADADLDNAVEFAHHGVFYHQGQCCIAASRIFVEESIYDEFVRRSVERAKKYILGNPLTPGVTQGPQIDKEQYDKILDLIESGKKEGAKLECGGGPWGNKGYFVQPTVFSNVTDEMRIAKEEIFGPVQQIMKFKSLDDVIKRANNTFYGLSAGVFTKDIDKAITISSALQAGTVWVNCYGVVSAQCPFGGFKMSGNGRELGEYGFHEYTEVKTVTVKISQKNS
Sfp PPTase inh: qHTS Assay for Inhibitors of Bacillus subtilis Sfp phosphopantetheinyl transferase (PPTase). Biochemical Sfp PPTase activity, qHTS. Potency, µM, for the others: largest response in the series, negative = inhibition, hits mostly inhibitors. 3.5% of 310,000 active;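 further: the enzyme is Sfp with the accession as filed and its product quenches rhodamine fluorescence; potency means the concentration at half of the fitted maximal effect; 0% = enzyme reaction without inhibitor and -100% = no enzyme wells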
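Buffer: 50 mM Hepes-Na pH 7.6, 10 mM MgCl2, 0.01% Nonidet P-40, 0.01% BSA. Enzyme 15 nM, pre-exposed to compound 15 min; substrates then added and fluorescence change tracked over 30 min.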
G9a inh: qHTS Assay for Inhibitors of Histone Lysine Methyltransferase G9a; Histone-lysine N-methyltransferase EHMT2 (Homo sapiens), Q96KQ7; G9a H3K9 monomethylation, AlphaScreen, 2 h; Potency, µM (doses to about 102 µM), for inactives: at the highest dose activity, negative = inhibition, hits mostly inhibitors; 8.8% of 350,000 active; AID 504332, 2011; further: potency means the concentration at half of the fitted maximal effect; on the % scale 0 is the no-effect control and ±100 the full control effect; nearly all actives have a fitted effect of over 75% in size
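Compounds were preincubated with 20 nM G9a for 15 min, after which biotinylated H3K9 peptide (500 nM) and SAM (20 uM) started a 2 h room-temperature reaction. Monomethylated product was quantified by antibody-based AlphaScreen chemiluminescence.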
LMNA splice mod: qHTS Assay for Modulators of Lamin A Splicing; HeLa LMNA splicing GFP/RFP minigene ratio, 48 h; Potency, µM (series often up to 46.1 µM), for inactives: top-dose ratio change, negative = inhibition, usual class: inhibitors; 0.01% of 200,000 active; AID 1487, 2009; active means well fitted inhibition curve with a large enough effect in the signal ratio, with a control signal flat, not every such curve was filed as active; inconclusive means small, poorly fitted or top-dose-only effect, or effect the other way, or a change in a side signal; the % refers to the signal ratio; further: potency means the concentration at half of the fitted maximal effect; on the % scale 0 is the no-effect control and ±100 the full control effect
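S3 HeLa stable clones carrying a lamin A-EGFP splicing minigene plus DsRed2 were seeded at 600 cells/well in Opti-MEM with 2% FBS, pin-dosed and incubated 48 h at 37°C. Acumen cytometry (488 nm) gave the GFP/RFP total-intensity ratio.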
* marks the source's active call; other numbers are inactive results; [ ] = remark or other dose. This is a sample that favours compounds with a hit; in the whole collection about 13% have one here. Unless noted, the call rests on the fitted dose curve; in most records, active means well fitted curve in the direction sought with a large enough effect; inconclusive means small, poorly fitted or top-dose-only effect, or another doubt; inactive means no such curve, though single readings can be large; an effect the other way counts as inactive or inconclusive.

COc1ccc(C(=O)CCC(C)(C)[N+](=O)[O-])cc1 was read as JMJD2E inh 3%, miR-21 act -29%, ALDH1A1 block inconclusive, Sfp PPTase inh 18%, G9a inh 0% and LMNA splice mod 20%[46 µM].
`COc1ccc(CC(=O)Nc2ccc(S(=O)(=O)N3CCN(C)CC3)cc2)cc1` gave G9a inh 21%[59 µM].
For COc1ccc(CC(=O)N/N=C/c2cccn2-c2ccc([N+](=O)[O-])cc2)cc1OC the results were JMJD2E inh 3%, miR-21 act 8%, ALDH1A1 block -4%, Sfp PPTase inh 56µM*, G9a inh inconclusive and LMNA splice mod -17%.
For C=CCOc1cccc(C2C(C(=O)c3ccc(C)o3)=C(O)C(=O)N2c2nccs2)c1 (stereo not given) the results were JMJD2E inh -6%, miR-21 act -14%, ALDH1A1 block -4%, Sfp PPTase inh inconclusive, G9a inh 32µM* and LMNA splice mod inconclusive.
O=C(Nc1ccc(Oc2ccsc2C(=O)O)cc1)c1ccccc1F was read as miR-21 act -23%, Sfp PPTase inh 18% and G9a inh 10%.
For COc1ccccc1OCCSc1nc2ccc([N+](=O)[O-])cc2s1 the results were JMJD2E inh 13%, miR-21 act -19%, ALDH1A1 block -9%, Sfp PPTase inh 9%, G9a inh 13µM* and LMNA splice mod inconclusive.
For Cc1cc(C(=O)CN2CCN(CC(=O)Nc3ccc(F)cc3)CC2)c(C)n1C1CC1 the results were G9a inh -3%[2.33 µM].
For c1ccc(COC2CCCN(Cc3nc(Cc4ccccc4)no3)C2)cc1 (stereo not given) the results were JMJD2E inh 4%, miR-21 act 4%, ALDH1A1 block 14µM*, Sfp PPTase inh 2%, G9a inh 1% and LMNA splice mod inconclusive.
Screening Cc1ccc(-c2cc(-c3ccc(F)cc3)nc(N)c2C#N)o1 returned JMJD2E inh inconclusive, miR-21 act -3%, ALDH1A1 block inconclusive, Sfp PPTase inh 8.9µM*, G9a inh 2.5µM* and LMNA splice mod 7%.
For CC(C)CCCCCCNC(=S)Nc1ccc(S(=O)(=O)N2CCOCC2)cc1 the results were JMJD2E inh -5%, miR-21 act inconclusive, ALDH1A1 block inconclusive, Sfp PPTase inh 31%, G9a inh 0.89µM* and LMNA splice mod inconclusive.
Screening Cc1ccc(S(=O)(=O)NCC23C=CC(O2)C2C(=O)N(c4ccccc4)C(=O)C23)cc1 (stereo not given) returned JMJD2E inh -5%, miR-21 act 14%, ALDH1A1 block 3.5µM*, Sfp PPTase inh 28µM*, G9a inh inconclusive and LMNA splice mod 3%.
CCCC[n+]1ccn(C2=C([O-])c3ccccc3C(=O)/C2=N\S(=O)(=O)c2ccccc2)c1 was read as JMJD2E inh 0%, miR-21 act 19%, ALDH1A1 block inconclusive, Sfp PPTase inh 14%, G9a inh 6%[0.501 µM] and LMNA splice mod -2%.
For CC(C)c1ccc(NC(=O)C2CCCN(S(=O)(=O)c3ccc4[nH]c(=O)oc4c3)C2)cc1 (stereo not given) the results were miR-21 act -17%, G9a inh 5%[59 µM] and LMNA splice mod 3%[46 µM].
`CC(C)C1CC(C(F)(F)F)n2nc(C(=O)O)cc2N1` (stereo not given) gave JMJD2E inh -6%, miR-21 act -2%, ALDH1A1 block 11%, Sfp PPTase inh 11%, G9a inh -32% and LMNA splice mod 0%[46 µM].
Screening CCn1cnc2sc(-c3ccccc3)cc2c1=O returned JMJD2E inh -25%, miR-21 act -61%, ALDH1A1 block 14µM*, Sfp PPTase inh 2%, G9a inh 8%[12.7 µM] and LMNA splice mod -5%.
`Cc1onc(-c2ccccc2)c1C(=O)Nc1nc2c(s1)C(=O)CC(C)(C)C2` gave JMJD2E inh -21%, miR-21 act 5%, ALDH1A1 block inconclusive, Sfp PPTase inh 14%, G9a inh -48% and LMNA splice mod -1%.
For CC(=O)N1CCc2cc(Br)cc(S(=O)(=O)N3CCC(C)CC3)c21 the results were miR-21 act 12% and G9a inh -28%[59 µM].
For OCC1CCCCN1C(=S)NCc1ccco1 (stereo not given) the results were JMJD2E inh -6%, miR-21 act 0%, ALDH1A1 block 7% and Sfp PPTase inh 50µM*.
COc1cc2c3c(c1)C(C)=CC(C)(C)N3C(=O)C2=O was read as JMJD2E inh -21%, miR-21 act 25%, ALDH1A1 block 3.5µM*, Sfp PPTase inh 10%, G9a inh 22µM* and LMNA splice mod inconclusive.
`CCN1CCN(C(=O)Cn2cnc3sc(C)c(S(=O)(=O)N4CCN(c5ncccn5)CC4)c3c2=O)CC1` gave JMJD2E inh -2%, miR-21 act -2%, ALDH1A1 block 11%, Sfp PPTase inh 23%, G9a inh -8% and LMNA splice mod 17%[46 µM].
`O=C(Nc1ccc(N2CCN(Cc3ccccc3)CC2)cc1)c1ccccc1[N+](=O)[O-]` gave JMJD2E inh -3%, miR-21 act -3%, ALDH1A1 block 6%, Sfp PPTase inh 4%, G9a inh 14%[59 µM] and LMNA splice mod 16%[9.22 µM].
CCN(CC)S(=O)(=O)c1ccc(C(=O)NCc2n[nH]c(=S)n2-c2ccccc2OC)cc1 was read as JMJD2E inh 8%, miR-21 act -3%, ALDH1A1 block inconclusive, Sfp PPTase inh -22%, G9a inh 3.5µM* and LMNA splice mod 11%.
Screening O=C(NCCn1cccn1)C1CCC(=O)N(CCc2ccc(Cl)cc2)C1 (stereo not given) returned miR-21 act 0%, Sfp PPTase inh 13% and G9a inh 7%.
Screening CCOc1ccc(S(=O)(=O)N2CCN(C(=O)c3ccncc3)CC2)cc1 returned miR-21 act -1% and Sfp PPTase inh 6%.
CC(C)(C#N)NC(=O)C1CCCN1S(=O)(=O)c1ccc2ccccc2c1 (stereo not given) was read as miR-21 act 19%, Sfp PPTase inh 23% and G9a inh -9%.
Screening CC(C)OC(=O)c1ccc(NC(=O)Cn2c(-c3nonc3N)nc3ccccc32)cc1 returned JMJD2E inh 4%, miR-21 act -9%, ALDH1A1 block 22µM*, Sfp PPTase inh 17%, G9a inh 11%[59 µM] and LMNA splice mod -1%.
For Cc1ccc(-n2c(C3CC3c3ccc(Cl)cc3)n[nH]c2=S)cc1 (stereo not given) the results were JMJD2E inh 1%, miR-21 act -6%, ALDH1A1 block 7%, Sfp PPTase inh 0%, G9a inh 2µM* and LMNA splice mod -3%.

Screening results (PubChem BioAssay)
